This test concerns V-C8 + BRCA2 (BRCA2-proficient hamster cells). Put plainly: normalised cell viability (fraction of plate median); higher = more viable cells (less toxic). The following applies: 5 µM. An outline of the steps:
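Hamster V-C8 cells with and without restored BRCA2 were exposed in 96-well plates to library drugs at 5 μM for 3 days (screen 1) or 6 days (screen 2). Cell viability was scored by resazurin assay, then median-plate normalised, averaging triplicate wells.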

Counter-ions that a name gives are not always drawn. ± gives the standard deviation of the averaged measurements. Over roughly 1,300 compounds, “normalised cell viability” has its median near 1; the lowest 2% begin near 0.15. The sample as a whole holds a higher share of the lowest values than the screen did.

For `CC(=O)Nc1c(I)c(NC(C)=O)c(I)c(C(=O)O)c1I` [Diatrizoic acid dihydrate], the normalised cell viability was found to be 0.996 ± 0.035 (treatment time: 3 days) and 1.05 ± 0.077 (treatment time: 6 days).
Taken in the same sequence, the figures for `CCN(CC)CCCC(C)Nc1c2ccc(Cl)cc2nc2ccc(OC)cc12` (stereo not given) [Quinacrine dihydrochloride dihydrate] were 0.133 ± 0.0038 and 0.107 ± 0.0083.
Taken in the same sequence, the figures for `Cc1cc(=O)n(-c2ccccc2)n1C` [Antipyrine] were 0.997 ± 0.038 and 1.02 ± 0.046.
Taken in the same sequence, the figures for `CCN(CC)CCc1nc(-c2ccccc2)no1` [Oxalamine citrate salt] were 1 ± 0.018 and 1.01 ± 0.03.
`COCCCC/C(=N\OCCN)c1ccc(C(F)(F)F)cc1` [Fluvoxamine maleate]: the normalised cell viability (treatment time: 3 days) amounted to 0.97 ± 0.029 and the normalised cell viability (treatment time: 6 days) is 1.17 ± 0.13.
For `CO[C@H]1C[C@H](O[C@H]2[C@H](C)[C@@H](O[C@@H]3O[C@H](C)C[C@H](N(C)C)[C@H]3OC(C)=O)[C@@H](C)C[C@@]3(CO3)C(=O)[C@H](C)[C@@H](OC(C)=O)[C@@H](C)[C@@H](C)OC(=O)[C@@H]2C)O[C@@H](C)[C@@H]1OC(C)=O` [Troleandomycin] the same measures were 1.08 ± 0.027 and 1.06 ± 0.04.
For `CC(=O)[C@H]1CC[C@H]2[C@@H]3CC=C4C[C@@H](O)CC[C@]4(C)[C@H]3CC[C@]12C` [Pregnenolone] the same measures were 1 ± 0.067 and 1.07 ± 0.12.
For `CC(=O)[C@@]12O[C@](C)(c3ccccc3)O[C@@H]1C[C@H]1[C@@H]3CCC4=CC(=O)CC[C@]4(C)[C@H]3CC[C@@]12C` [Algestone acetophenide] the same measures were 0.968 ± 0.025 and 1.07 ± 0.1.
`O=C(NCC1CCCCN1)c1cc(OCC(F)(F)F)ccc1OCC(F)(F)F` (stereo not drawn) [Flecainide acetate]: the normalised cell viability reads like this: (treatment time: 3 days) 1.12 ± 0.066; (treatment time: 6 days) 1.02 ± 0.12.
Taken in the same sequence, the figures for `CN(Cc1cc(Br)cc(Br)c1N)C1CCCCC1` [Bromhexine hydrochloride] were 0.949 ± 0.042 and 1.02 ± 0.072.
Taken in the same sequence, the figures for `CCN(CC)CCN[C@@H](C(=O)OCCC(C)C)c1ccccc1` [Camylofine chlorhydrate] were 0.957 ± 0.014 and 0.998 ± 0.096.
For `CCOC(=O)c1ccc(N)cc1` [Benzocaine], the normalised cell viability (treatment time: 3 days) came out at 0.871 ± 0.023 and the normalised cell viability (treatment time: 6 days) stood at 0.9583 ± 0.0066.
Taken in the same sequence, the figures for `CCOC(=O)[N-]c1c[n+](N2CCOCC2)no1` [Molsidomine] were 1.04 ± 0.05 and 1.1 ± 0.028.
For `CC(C)[C@H]1CC[C@H](C(=O)N[C@H](Cc2ccccc2)C(=O)O)CC1` [Nateglinide], the normalised cell viability worked out at 1.04 ± 0.051 (treatment time: 3 days) and 1.04 ± 0.091 (treatment time: 6 days).
As to `NC(=O)c1cnccn1` [Pyrazinamide], the normalised cell viability worked out at 1.14 ± 0.039 (treatment time: 3 days) and 1.02 ± 0.043 (treatment time: 6 days).
Take `CC(=O)OCC(=O)[C@@]1(O)[C@H](C)C[C@H]2[C@@H]3CCC4=CC(=O)C=C[C@]4(C)[C@@]3(F)[C@@H](O)C[C@@]21C` [Dexamethasone acetate]: the normalised cell viability runs as follows: (treatment time: 3 days) 1.08 ± 0.057; (treatment time: 6 days) 1.02 ± 0.056.
With `Nc1ccc(/N=N/c2ccccc2)c(N)n1` [Phenazopyridine hydrochloride], the normalised cell viability is, setting by setting: (treatment time: 3 days) 1.02 ± 0.039; (treatment time: 6 days) 1.04 ± 0.035.
Taken in the same sequence, the figures for `CN(C)CCN(Cc1cccs1)c1ccccn1` [Methapyrilene hydrochloride] were 1.12 ± 0.021 and 1.04 ± 0.042.
Consider `Cc1cc(/C=C/c2ccc3cc(N(C)C)ccc3[n+]2C)c(C)n1-c1ccccc1` [Pyrvinium pamoate], for which the normalised cell viability amounted to 0.144 ± 0.0086 (treatment time: 3 days) and 0.171 ± 0.014 (treatment time: 6 days).
Taken in the same sequence, the figures for `O=C1NCC2(CCN(CCc3ccccc3)CC2)O1` [Fenspiride hydrochloride] were 1.03 ± 0.051 and 1.06 ± 0.068.
For `CCN(CC)CCCC(C)Nc1ccnc2cc(Cl)ccc12` (stereo not given) [Chloroquine diphosphate] the same measures were 0.852 ± 0.023 and 0.938 ± 0.082.
On to `CC(C)(C)NCC(O)COc1cccc2c1CCC(=O)N2` (stereo not given) [Carteolol hydrochloride], for which the normalised cell viability reads like this: (treatment time: 3 days) 1.06 ± 0.052; (treatment time: 6 days) 1.06 ± 0.044.
For `CCN(CCO)CCCC(C)Nc1ccnc2cc(Cl)ccc12` (stereo not given) [Hydroxychloroquine sulfate] the same measures were 0.606 ± 0.024 and 0.666 ± 0.032.
Taken in the same sequence, the figures for `O=C(CCCN1CC=C(n2c(=O)[nH]c3ccccc32)CC1)c1ccc(F)cc1` [Droperidol] were 1.05 ± 0.013 and 1.07 ± 0.015.
Taken in the same sequence, the figures for `O=C1c2c(O)cccc2Cc2cccc(O)c21` [Anthralin] were 0.979 ± 0.036 and 0.978 ± 0.018.
Turning to `CCCCN1CCCCC1C(=O)Nc1c(C)cccc1C` (stereo not given) [Bupivacaine hydrochloride], the normalised cell viability (treatment time: 3 days) stood at 0.962 ± 0.049 and the normalised cell viability (treatment time: 6 days) was found to be 1.03 ± 0.038.
Taken in the same sequence, the figures for `CC(=O)NC[C@H]1CN(c2ccc(N3CCOCC3)c(F)c2)C(=O)O1` [Linezolid] were 1.06 ± 0.11 and 1.04 ± 0.04.
For `Nc1ccc(C(=O)O)c(O)c1` [4-aminosalicylic acid] the same measures were 0.944 ± 0.086 and 1.03 ± 0.043.
Taken in the same sequence, the figures for `N=C(N)NC(=N)NCCc1ccccc1` [Phenformin hydrochloride] were 1.01 ± 0.029 and 0.9752 ± 0.0082.
In the case of `CS(=O)(=O)c1ccc([C@@H](O)[C@@H](CO)NC(=O)C(Cl)Cl)cc1` [Thiamphenicol], the normalised cell viability by setting is: (treatment time: 3 days) 0.9701 ± 0.0087; (treatment time: 6 days) 0.927 ± 0.02.
For `COc1ccc(C(=O)CC(=O)c2ccc(C(C)(C)C)cc2)cc1` [Avobenzone] the same measures were 1.02 ± 0.057 and 1.04 ± 0.12.
Taken in the same sequence, the figures for `O=C(CCCCCCC(=O)Nc1ccccc1)NO` [Vorinostat] were 0.132 ± 0.0091 and 0.17 ± 0.021.
For `Clc1ccc(COC(Cn2ccnc2)c2ccc(Cl)cc2Cl)cc1` (stereo not drawn) [Econazole nitrate] the same measures were 1 ± 0.025 and 1.04 ± 0.049.
In the case of `N=C(NCCCCCCNC(=N)NC(=N)Nc1ccc(Cl)cc1)NC(=N)Nc1ccc(Cl)cc1` [Chlorhexidine], the normalised cell viability runs as follows: (treatment time: 3 days) 0.117 ± 0.0076; (treatment time: 6 days) 0.103 ± 0.0066.
Taken in the same sequence, the figures for `CC1(C)S[C@@H]2[C@H](NC(=O)[C@H](C(=O)O)c3ccsc3)C(=O)N2[C@H]1C(=O)O` [Ticarcillin sodium] were 1.02 ± 0.021 and 1.04 ± 0.097.

The values above are taken from the supplement of paper PMC6609913.
